Bioassay records from PubChem BioAssay.
A selection: hits, their analogues and other compounds. The true share with any hit is near 1.5%.
TDP1 inh: blocks human tyrosyl-DNA phosphodiesterase 1 | Potency, µM (highest dose often 130 µM), inactives show top-dose activity change, negative = inhibition, actives largely listed as inhibitors | 350,000 tested, 0.28% active | AID 485290 | recombinant TDP1, AlphaScreen DNA substrate cleavage; also: potency is read from the fitted curve at half-maximal effect; nearly all actives have a fitted effect of over 40% in size
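Recombinant E. coli-expressed Tdp1 (1 nM) preincubated with compound 15 min at RT, then 5'-biotin/3'-phosphotyrosine-FITC DNA substrate (15 nM) added for 5 min. AlphaScreen beads (10 ug/ml) added, 10 min RT; tyrosine-FITC cleavage read as signal loss.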
PGK inhibitor: T. brucei PGK inhibition; PGK/GAPDH coupled, Kinase-Glo luminescence, 60 min; 380,000 tested, 0.043% active; Potency, µM (top dose mostly 57.5 µM), for inactives: top-dose activity change, negative = inhibition, actives largely listed as inhibitors; AID 602233; also: potency is read from the fitted curve at half-maximal effect; nearly all actives have a fitted effect of over 60% in size
Target sequence (P07378 whole entry, looked up): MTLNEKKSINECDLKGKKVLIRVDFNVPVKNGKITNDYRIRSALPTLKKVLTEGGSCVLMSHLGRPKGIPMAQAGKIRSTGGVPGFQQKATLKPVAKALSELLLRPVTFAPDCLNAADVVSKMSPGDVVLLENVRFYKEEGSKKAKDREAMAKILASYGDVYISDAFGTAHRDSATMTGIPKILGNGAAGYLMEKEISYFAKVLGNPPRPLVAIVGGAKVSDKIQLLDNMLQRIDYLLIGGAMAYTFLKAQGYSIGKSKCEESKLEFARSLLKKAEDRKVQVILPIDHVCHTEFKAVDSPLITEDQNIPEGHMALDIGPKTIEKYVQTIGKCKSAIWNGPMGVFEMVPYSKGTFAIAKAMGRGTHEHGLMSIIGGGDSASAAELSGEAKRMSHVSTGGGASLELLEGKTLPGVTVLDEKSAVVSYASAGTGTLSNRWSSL
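Recombinant glycosomal PGK reaction used 1,3-bisphosphoglycerate generated in-well by GAPDH (100nM final) in 100mM TEA pH 7.6, 5mM MgCl2, 0.01% Tween-20. After 60 minutes at room temperature, ATP was read by Kinase-Glo Plus luminescence end-point.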
WRN helicase inh: inhibitors of human WRN helicase | Q14191 | 360,000 tested, 0.46% active | WRN helicase unwinding, fluorescent forked duplex, kinetic | Potency, µM (doses to about 114 µM), without a hit: at the highest dose activity change, negative = inhibition, most hits filed as inhibitors; also: potency is read from the fitted curve at half-maximal effect; nearly all actives have a fitted effect of over 55% in size
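WRN at 20 nM final was preincubated with compound for 15 min at room temperature; reaction started with 100 nM forked duplex oligonucleotide carrying fluorophore and quencher plus 2 mM ATP (final). Unwinding followed kinetically by red fluorescence (ex 525/em 598 nm).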
PI5P4K alpha inh: inhibitors of human PI5P4K alpha | AID 652105 | max response, % | P48426 | 330,000 tested, 1.2% active | PI5P4Kalpha enzyme, ADP-Glo luminescence, 60 min; stronger effect = lower value; active = max response of -50% or lower; inconclusive = between -30% and -50%; inactive = -30% or higher; also: value at the top dose of about 77 µM
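Compounds were pin-transferred onto PI5P4Kalpha and substrate in HEPES pH 7.4 buffer with EGTA, CHAPS and 5% DMSO. ATP (5 microM final) started the reaction, which ran 60 minutes at room temperature before ADP-Glo detection.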
FEN1 inh: inhibitors of human flap endonuclease 1 | P39748 | Potency, µM (doses to about 114 µM), for the others: top-dose activity change, negative = inhibition, actives largely listed as inhibitors | 390,000 tested, 0.35% active | AID 588795 | Recombinant FEN1 flap cleavage, fluorescence, 15 min; also: potency is read from the fitted curve at half-maximal effect; nearly all actives have a fitted effect of over 65% in size
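Quantitative HTS format: each compound was titrated, incubated with 10 nM nuclease for 15 min at room temperature, then challenged with flap substrate at 50 nM final. Signal change over 15 min gave concentration–effect curves.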
Tb PFK block: inhibitors of T. brucei phosphofructokinase; O15648; T. brucei PFK, ADP-Glo luminescence; Potency, µM (top dose mostly 57.5 µM), for inactives: at the highest dose activity, negative = inhibition, usual class: inhibitors; 330,000 tested, 0.17% active;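 also: potency is read from the fitted curve at half-maximal effect; 0% = uninhibited 1x PFK enzyme wells and -100% = no-enzyme wells; nearly all actives have a fitted effect of over 60% in size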
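Activity is normalized to no-enzyme wells (full inhibition) and 1.25 nM enzyme wells (no inhibition). Reaction: 0.5 mM F6P, 0.1 mM ATP, 45 min RT, ADP-Glo luminescence; concentration-response curves fitted and classed by quality.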
An asterisk follows results filed as active; i = inactive; ? = inconclusive; . = no result shown; [ ] = dose if it differs, or a comment. Unless noted, calls follow the shape of the dose curve; as a rule, active = well fitted curve in the direction sought with a large enough effect; inconclusive = small, poorly fitted or top-dose-only effect, or another doubt; inactive = no such curve, though single readings can be large; an effect the other way counts as inactive or inconclusive. Unless noted, % is scaled to controls: 0 for no effect and ±100 for the full control effect.

SMILES	TDP1 inh	PGK inhibitor	WRN helicase inh	PI5P4K alpha inh	FEN1 inh	Tb PFK block
OC[C@H](S)CS	13µM*	.	.	.	?	.
CCOC(=O)c1cccc(NC(=O)c2cc3c(=O)n(Cc4ccccc4)ccc3nc2C)c1	7%	-7%	.	.	?	.
COC(=O)c1ccc(C2Nc3ccc(/C(C)=N/NC(=O)C(OC)c4ccccc4)cc3C3C=CCC32)cc1 (centres undefined)	0%	-6%	-14%	-66*	9%	0%
O=C(O)c1cc(N2C(=O)C=CC2=O)cc(N2C(=O)C=CC2=O)c1	.	?	8.9µM*	-78*	10µM*	.
CN(C)c1ccc(/C=C/c2cc(Cl)nc3ccccc23)cc1	.	.	.	.	0%	.
CCC(c1ccccc1)C(CC)c1cc(O)c(O)c(O)c1 (centres undefined)	.	-9%	45µM*	-6	-16%	.
CN(C)S(=O)(=O)c1ccc(Cl)c(NC(=O)COC(=O)/C=C/c2ccco2)c1	50µM*	-16%	-15%	-27	1%	-14%
O=C(OCC(=O)c1c[nH]c2ccccc12)c1cccc(S(=O)(=O)N2CCCCCC2)c1	1%	0%	-14%	3	-2%	-9%
CCCn1c(SCC(=O)NC(=O)NCc2ccccc2)n[nH]c1=O	1%	-5%	-1%	-4	4%	-1%
COc1cc2c(cc1OC)C(=O)C(Br)CC2 (centres undefined)	.	?	50µM*	-51*	.	.
COC(=O)CSc1cc(C)nc2ccc(OC)cc12	4%	-7%	3%	-1	-6%	3%
C=CCCCN(Cc1ccccc1)S(=O)(=O)c1ccccc1Br	40µM*	-2%	-10%	13	-12%	1%
COc1ccccc1N1CCN(C(=O)[C@@H]2CCCN2C2=NS(=O)(=O)c3ccccc32)CC1	.	-7%	17%	6	.	.
O=C(Nc1ccc(-c2nc3cc(NC(=O)c4ccc(F)cc4)ccc3o2)cc1)c1ccc(F)cc1	3%	9%	.	.	-7%	.
Cc1cc(Cl)nc2nc(Cl)ccc12	.	.	.	.	-24%	.
COc1ccc(C(=O)/C=C2\Sc3ccccc3N2C)cc1	-8%	-5%	?	2	?	12%
COc1ccc(CNC(=O)CNC(=O)c2ccc(C(C)(C)C)cc2)cc1OC	.	-6%	-8%	2	13%	-10%
COc1cc(-c2oc3cc(O)cc(O)c3c(=O)c2O[C@@H]2O[C@H](CO)[C@@H](O)[C@H](O)[C@H]2O)ccc1O	9%	.	.	.	.	.
CCCCCCNC(=O)CNC(=S)N(Cc1cccs1)C1CCCCC1	.	-1%	-7%	16	-3%	5%
C[C@]12CC[C@@H]3c4ccc(O)cc4CC[C@H]3[C@@H]1CCC2OC(=O)CCC1CCCC1 (some centres undefined)	4%	.	.	.	.	.
O=C1CCCN2N=C(SCC(=O)Nc3nccs3)SC2=N1	45µM*	-13%	?	-21	11%	5%
CCC(=O)Nc1ccc2nc3c(=O)[nH]c(=S)[nH]c3nc2c1	.	-17%	?	-66*	50µM*	-19%
O=C(/C=C/c1ccc(N2CCC(c3ccccc3)=N2)cc1)c1ccccc1	-2%	-6%	50µM*	-5	-9%	2%
CCOc1cc(/C=N/Nc2cc(C)nc(-n3nc(C)cc3C)n2)ccc1O	79µM*	6%	-14%	7	12%	-2%
O=C1CCc2cc(S(=O)(=O)Nc3cccnc3)ccc2N1	2%	.	.	.	.	.
SMILES	TDP1 inh	PGK inhibitor	WRN helicase inh	PI5P4K alpha inh	FEN1 inh	Tb PFK block
Cc1c(O)ccc2c1OC(C)(C)CC2	.	.	.	.	8%	.
COc1ccc(C2=Nn3c(nnc3-c3cc(OC)ccc3OC)SC2)c(OC)c1	6%	.	.	.	.	.
CCOc1ccc(NS(=O)(=O)c2ccc(NS(=O)(=O)c3ccccc3)cc2)cc1	7%	0%	-16%	.	-5%	-3%
O=C(N/N=C/c1ccccc1Cl)c1[nH]c2ccc(Br)cc2c1-c1ccccc1	1%	-9%	25µM*	6	?	-1%
CCn1cnc2c(Nc3cc(F)cc(F)c3)nc(C(=O)COc3c(F)c(F)cc(F)c3F)nc21	0%	.	.	.	.	.
CCOc1[nH]c(/N=C/c2ccc(OC)cc2)c(C#N)c1C#N	1%	.	.	.	79µM*	.
NCCCC[C@H]1NC(=O)[C@H](CCC(=O)O)NC(=O)c2cc([N+](=O)[O-])cc(I)c2OCC[C@@H](C(N)=O)NC1=O	3%	?	10µM*	?	22µM*	5%
CC(C)=CCC/C(C)=C/CO/N=C1/C[C@@H](O)[C@@H](O)[C@@H]2[C@@H]3C(=O)N([C@@H](C)c4ccccc4)C(=O)[C@H]3CC[C@H]12	4%[21 µM]	.	.	.	.	.
O=Cc1ccnc2ccccc12	.	.	.	.	15%	.
N#Cc1c(-c2ccccc2)nc(SCC(=O)N2c3ccccc3Sc3ccccc32)[nH]c1=O	1%	-16%	?	-22	89µM*	2%
COc1ccccc1-n1c(C)cc(/C=C2\C(=N)N3N=C(CC(=O)N4CCOCC4)SC3=NC2=O)c1C	8%	-1%	-2%	0	20%	9%
CC(C)[C@H]1COCCS(=O)(=O)N1Cc1cccc([N+](=O)[O-])c1	.	.	.	.	-10%	.
CC1=NN2C(=N)/C(=C\c3cc(C)n(-c4ccccc4)c3C)C(=O)N=C2S1	1%	5%	-2%	-4	16%	4%
S=c1[nH]cc(-c2ccccc2)[nH]1	.	-4%	-9%	2	19%	-24%
O=Cc1ccc(C(=O)OCC(=O)NCc2ccco2)cc1	0%	i	-18%	-53*	3%	-5%
Cc1csc(NCC(=O)c2c(C)[nH]c3ccccc23)n1	.	.	.	.	-15%	.
c1cnc2[nH]ccc2c1	.	.	.	.	19%	.
CC(C)OCCCNC(=O)c1ccc2c(c1)NC(=O)c1ccccc1S2	5%	-4%	11%	5	-3%	-7%
COCCN(C(=O)c1cc(-c2ccco2)nc2ccccc12)c1c(N)n(Cc2ccccc2)c(=O)[nH]c1=O	-21%	-12%	?	-84*	?	-26%
O=C(O)c1cccc(Cn2c(Cl)c(/C=N/Nc3ccccc3)sc2=O)c1	6%	3%	-15%[11.6 µM]	-64*	-6%	-6%
N#CC(=Cc1ccc(O)cc1)C(N)=C(C#N)C#N	.	-8%	0%	-69*	14%	-5%
Cc1ccc(C(=O)NCC(c2ccc(F)cc2)N2CCOCC2)s1 (centres undefined)	0%	-5%	2%	0	2%	-1%
CN1CCN(C(c2cccnc2)c2ccc3cccnc3c2O)CC1 (centres undefined)	-4%	-8%	-15%	-14	-5%	?
COc1ccc2oc(=O)c(/C(N)=N/NC(=O)c3ccncc3)cc2c1	50µM*	i	-11%	3	-2%	1%
